# From PubChem BioAssay
# Only a selection was taken, and hits are over-represented in it overall.
# LmPK inh = blocks Leishmania mexicana pyruvate kinase activity. Q27686. purified LmPK, Kinase-Glo ATP luminescence, 1 h. Potency, µM (doses to about 57.5 µM), hits mostly inhibitors. 290,000 compounds, 0.37% hits. AID 1721
# Target sequence (Q27686 whole entry, looked up): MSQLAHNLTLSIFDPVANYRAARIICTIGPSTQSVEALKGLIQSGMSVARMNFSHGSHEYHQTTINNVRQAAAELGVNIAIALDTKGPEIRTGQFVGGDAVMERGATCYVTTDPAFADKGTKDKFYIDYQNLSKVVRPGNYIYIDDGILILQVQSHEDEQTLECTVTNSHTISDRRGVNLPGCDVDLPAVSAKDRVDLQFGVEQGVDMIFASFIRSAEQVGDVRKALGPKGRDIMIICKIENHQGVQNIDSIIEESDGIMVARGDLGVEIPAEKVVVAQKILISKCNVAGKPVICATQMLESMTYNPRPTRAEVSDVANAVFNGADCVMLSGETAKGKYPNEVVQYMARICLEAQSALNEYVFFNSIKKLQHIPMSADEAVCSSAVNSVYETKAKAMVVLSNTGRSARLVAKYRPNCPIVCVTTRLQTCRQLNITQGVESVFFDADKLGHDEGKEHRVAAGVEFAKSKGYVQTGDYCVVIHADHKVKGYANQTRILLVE
#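 Purified LmPK (0.1 nM) with 0.5 mM PEP and 0.1 mM ADP in imidazole buffer pH 7.2 with MgCl2/KCl, 1 h at room temperature. ATP formed was read by luciferase luminescence and normalized to no-enzyme and uninhibited controls.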
# Shiga inhibitor = blocks Shiga toxin action in Vero cells | 290,000 compounds, 9.2% hits | Vero cells, Shiga toxin protein synthesis inhibition reporter | inhibition, % at 38.7 µM; in the data active = inhibition mostly above about 28%, no sharp cut-off; inactive = mostly below about 43%
# NS1 function inh = influenza NS1 inhibition | Potency, µM (doses to about 46.1 µM) | 270,000 compounds, 0.4% hits; calls by dose curve; also: actives are rising curves; nearly all actives have a fitted effect of over 50% in size
#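 S. cerevisiae expressing influenza A NS1, grown in glucose, washed, then diluted 1:100 into pH 6.0 -URA galactose medium with 23 nl compound. Growth recovery read as OD600; NS1-free strain serves as control.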
# Tb PYK inh = blocks Trypanosoma brucei pyruvate kinase; Q57TT1; TbPYK enzyme, Kinase-Glo Plus ATP luminescence, 45 min; Potency, µM (doses to about 76.8 µM), most hits filed as inhibitors; 410,000 compounds, 0.12% hits; also: nearly all actives have a fitted effect of over 50% in size
#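 Enzyme and substrate buffer are dispensed first and compound is pin-transferred. ADP at 130 uM final then starts the reaction, which runs 45 min at room temperature. Detection reagent is added for 10 min before luminescence is imaged.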
# SARS PLpro yeast = SARS-CoV PLP inhibition in yeast; S. cerevisiae expressing SARS-CoV PLpro, growth rescue; Potency, µM (highest dose often 32.9 µM), hits mostly activators; 330,000 compounds, 0.19% hits; calls by dose curve; also: nearly all actives have a fitted effect of over 55% in size
# Cycloheximide cs = counter-screen for Shiga toxin inhibitors: cycloheximide protein synthesis inhibition. max response, %. 300,000 compounds, 12% hits. cell reporter, cycloheximide protein synthesis inhibition counterscreen; in the data active = max response mostly above about 13%, no sharp cut-off; inactive = mostly below about 14%; also: read at 38.3 µM for the half of the compounds with a filed dose
# Hits are given with their value; - = inactive; ? = inconclusive; . = not tested or not shown; + = active, no number; [ ] = dose if it differs, or a comment. Unless noted, calls follow the shape of the dose curve; as a rule, active = well fitted curve in the direction sought with a large enough effect; inconclusive = small, poorly fitted or top-dose-only effect, or another doubt; inactive = no such curve, though single readings can be large; an effect the other way counts as inactive or inconclusive.
SMILES,LmPK inh,Shiga inhibitor,NS1 function inh,Tb PYK inh,SARS PLpro yeast,Cycloheximide cs
CC1(C)CCN2CCC(C)(C)c3c(O)ccc1c32,?,-,-,-,-,-
CCSc1nnc(NC(=O)CCC2CCCCC2)s1,.,.,.,-,.,.
COc1ccnc(Oc2cc(Cl)cc(Cl)c2)c1C#N,-,-,-,-,-,-
COc1cccc(CNC(=O)Cn2cccc2C(=O)c2ccccc2C)c1,-,-,-,-,-,21
O=C(CNC(=O)c1ccccc1F)OCc1nc2ccccc2s1,-,67.2,.,-,-,-
CC1CC=CC2C1C(=O)N(Cc1ccccc1)C2c1cccc([N+](=O)[O-])c1 (stereo unspecified),.,-,.,.,.,-
Cc1ccc(C(=O)Nc2nn(C)c3cccc(F)c23)cc1,-,-,-,-,-,18
COc1ccc(C(=O)Nc2ccc3nc4c(c(Nc5ccccc5OC)c3c2)CCCC4)c(OC)c1,.,.,.,-,.,.
S=c1[nH]nc(-c2ccc3ccccc3n2)o1,?,-,-,-,-,-
COc1cc(C(=O)NCCSc2ccc(Br)cc2)cc(OC)c1OC,-,-,.,-,-,-
O=c1c2sc3ccccc3c2n(Cc2ccc(F)cc2)c(=O)n1Cc1ccccc1,.,.,.,-,.,.
Cc1cccc(NC(=O)[C@H](Cc2ccccc2)NC(=O)[C@@H]2Cc3ccccc3CN2)c1,-,-,-,-,-,15
O=C(CSc1cccc[n+]1[O-])Nc1cc(S(=O)(=O)N2CCOCC2)ccc1N1CCOCC1,-,-,-,-,-,49.4
COc1cc(CNCc2ccccn2)ccc1OCc1ccccc1Cl,-,-,-,-,-,13
Cc1ccc(NC(=O)c2ccc(OCC3CCCO3)cc2)c(C)c1 (stereo unspecified),-,-,-,-,-,-
O=[N+]([O-])c1ccc(NCCNc2ccc([N+](=O)[O-])cc2)cc1,.,.,.,-,.,.
Cc1cccnc1NC(=O)Cn1nc(-c2ccccc2)oc1=S,-,89,-,-,-,40
N#Cc1ccccc1NC(=O)CSc1nnc(N)s1,.,.,.,-,.,.
COC(=O)c1nc2ccc(N3CCOCC3)cc2c(C)c1C(=O)OC,-,57,.,-,-,-
CS(=O)(=O)c1ccc(C(=O)NCCN2C(=O)S/C(=C\c3cccnc3)C2=O)cc1[N+](=O)[O-],-,-,-,-,-,31
COc1cc(C=C2C(=O)NC(=O)NC2=O)ccc1O,-,-,-,?,-,-
COc1ccc(OC)c(NCc2cccn2-c2nnc(N3CCC(C)CC3)s2)c1,.,69,.,-,.,31
Cc1ccccc1CNC(=O)Cc1ccccc1[N+](=O)[O-],-,62,-,-,-,58
COc1ccccc1NS(=O)(=O)c1cc(NC(=O)C(C)(C)C)ccc1N1CCOCC1,.,.,.,-,-,.
CCc1ccccc1NC(=O)c1noc(C(C)C)c1[N+](=O)[O-],-,-,.,-,-,-
SMILES,LmPK inh,Shiga inhibitor,NS1 function inh,Tb PYK inh,SARS PLpro yeast,Cycloheximide cs
CCN(C(=O)CSc1nc2ccc(Cl)cc2[nH]1)C1CCS(=O)(=O)C1 (stereo unspecified),.,.,.,-,-,.
CCn1c(/C=C/c2ccccc2Cl)nc2ccccc2c1=O,-,74,-,-,-,30
CCOC(=O)N1CCN(C(=O)CSCc2ccc(Cl)cc2)CC1,-,-,-,-,-,-
COc1ccc2oc(C(=O)OCC(=O)N3C(C)CCCC3C)c(C)c2c1 (stereo unspecified),-,63,-,-,-,37
CC(C)(C)c1ccc(OCCC(=O)NCC(c2cccs2)N2CCOCC2)cc1 (stereo unspecified),.,.,.,-,-,.
COCCNc1ccc(-c2nc(-c3ccccn3)no2)cc1[N+](=O)[O-],.,.,.,-,.,.
Cc1cccc(NC(=O)c2ccc3c(c2)OCCO3)c1,-,41.1,-,-,-,-
O=[N+]([O-])c1ccc(CSC2=NCCS2)cc1,-,.,-,-,-,27
C=CCn1c(Cc2cccs2)nnc1SCC(=O)c1ccc(F)cc1,-,-,-,-,-,15
COc1ccc(/C=N/Nc2snc(SC)c2C#N)cc1OC,-,98,-,-,-,35
Cn1ccnc1SCC(=O)Nc1ccc2c(c1)OCO2,-,-,.,-,-,41.0
CCOC(=O)c1nc(NCCc2ccccc2)sc1C,-,132.6,.,-,-,52.7
N#Cc1c(/N=C/c2ccc(O)cc2O)sc2c1C1CCN2CC1,-,-,-,-,-,9.9
CCOc1ccc(N(CC(=O)NC2CCC(C)CC2)S(=O)(=O)c2c(C)noc2C)cc1 (stereo unspecified),-,-,-,-,?,-
C=CCN1N=C(/C=C/c2ccc(OC)cc2)CCC1=O,-,115,-,-,-,54
COCC(C)n1c(C)cc(C(=O)CSc2ccc(NC(C)=O)cc2)c1C (stereo unspecified),-,52.5,-,-,-,25.6
CCOc1ccc(NC(=O)C(C)Oc2ccccc2C(=O)Nc2ccc(C)c(Cl)c2)cc1 (stereo unspecified),-,111,-,-,-,22
Cc1cccc(C)c1NC(=O)CN(C)C(=O)c1ccccc1Sc1ccccc1C#N,.,.,.,-,-,.
Cc1ccc(NC(=O)c2ccc(COc3ccc4c(c3)CCC4)cc2)c(C)c1,-,-,-,-,-,17
CCC(=O)Nc1nc(-c2ccc3c(c2)OCCO3)cs1,-,+,-,-,-,31
CCc1cccc(CC)c1NC(=O)c1c(C)oc2ccc(O)c(CN3CCOCC3)c12,.,.,.,-,.,.
CSc1nsc(N/N=C/c2ccccc2)c1C#N,-,51,.,-,-,30
COc1ccc(CNC(=O)C2=CC(c3ccc(C)cc3)=NS(=O)(=O)N2C)cc1,-,-,-,-,-,-
O=C(Nc1ccc(Cl)c([N+](=O)[O-])c1)c1ccc2c(c1)OCCO2,-,61.9,.,-,-,33.2
CCc1ccc(-c2ccc(SCc3ccccn3)nn2)cc1,-[11.5 µM],102.9,.,-,-,41.0
SMILES,LmPK inh,Shiga inhibitor,NS1 function inh,Tb PYK inh,SARS PLpro yeast,Cycloheximide cs
Cc1cc(C(=O)CSc2n[nH]c(N)n2)c(C)n1-c1ccccc1,-,50,-,-,-,37
COc1cc(/C=C2\OC(=O)c3c(OC)cccc32)ccc1O,-,100.2,-,-,-,79.4
Cc1ccc(Cn2cc(/C=N/Nc3ccc([N+](=O)[O-])cn3)c3ccccc32)cc1,-,+,-,-,-,18.9
CCCN=C1N/C(=C\c2ccco2)C(=O)N1c1ccccc1,-,-,-,-,-,-
COC(=O)[C@]12CCCCC=C1N(Cc1cccc3ccccc13)C(=O)[C@H](CC(=O)NCc1ccc(OC)c(OC)c1)C2,.,.,.,-,.,.
COc1ccc(CNc2nccs2)cc1OC,-,-,-,-,-,-
Cc1ccc(-c2noc(CCC(=O)NCc3ccco3)n2)cc1,-,-,-,-,-,-
COc1ccc(Cc2nnc(SCC(=O)NCc3ccco3)o2)cc1,-,-,-,-,-,-
